# Data as given in publication PMC11062922 (Nature Chemical Biology, 2023).
# Like-named read-outs stand apart in the source and are kept apart here.
# What was measured:
# Parameters in all cases: species or system human, MV4-11 + K-562 + COLO205 + SK-N-BE2 + OVCAR-8
# PI4KA = conditions: read-out: apparent Kd, compound concentrations: 100 nM and 1000 nM (sheet 'Samples'), n = 1
# PI4KB = conditions: read-out: apparent Kd, compound concentrations: 100 nM and 1000 nM (sheet 'Samples'), n = 1
# PIK3CG = conditions: read-out: apparent Kd, compound concentrations: 100 nM and 1000 nM (sheet 'Samples'), n = 1
# PIM2 = conditions: read-out: apparent Kd, n = 1
# PRKDC = conditions: read-out: apparent Kd, compound concentrations: 100 nM and 1000 nM (sheet 'Samples'), n = 1
# PKN3 = conditions: read-out: apparent Kd, compound concentrations: 100 nM and 1000 nM (sheet 'Samples'), n = 1
# TESK2 = conditions: read-out: apparent Kd, compound concentrations: 100 nM and 1000 nM (sheet 'Samples'), n = 1
# PDXK = conditions: read-out: apparent Kd, compound concentrations: 100 nM and 1000 nM (sheet 'Samples'), n = 1
# PRKD2 = conditions: read-out: apparent Kd; compound concentrations:100 nM and 1000 nM (sheet 'Samples'); n = 1
# PRKD3 = conditions: read-out: apparent Kd; compound concentrations:100 nM and 1000 nM (sheet 'Samples'); n = 1
# PDGFRB = conditions: read-out: apparent Kd, compound concentrations: 100 nM and 1000 nM (sheet 'Samples'), n = 1
# PKN2 = conditions: read-out: apparent Kd; compound concentrations: 100 nM and 1000 nM (sheet 'Samples'), CATDS: 0.34889068310517501; n = 1
# RIPK2 = conditions: read-out: apparent Kd; compound concentrations: 100 nM and 1000 nM (sheet 'Samples'), CATDS: 1; n = 1
smiles,measurement,setting,value
Nc1ncc(-c2ccc3nccc(-c4ccncc4)c3c2)cc1S(=O)(=O)N1CCCCC1 [GSK1693850A],potency estimated from few doses,PI4KA; CATDS: 8.4526475439373194E-2,464 nM
same,potency estimated from few doses,PI4KB; CATDS: 7.2380110997406405E-2,777 nM
same,potency estimated from few doses,PIK3CG; CATDS: 0.150773969962682,88.7 nM
same,potency estimated from few doses,"PIM2; compound concentrations: 100 nM and 1000 nM (sheet 'Samples'), CATDS: 5.9438014075045897E-2",1790 nM
same,potency estimated from few doses,PRKDC; CATDS: 8.88426876970108E-2,398 nM
Nc1c(C(=O)c2cccc(C(O)(CO)CO)c2)cnn1-c1ccc(F)cc1 [RO3201790-000],potency estimated from few doses,PI4KB; CATDS: 0.52236122392279105,888 nM
same,potency estimated from few doses,PKN3; CATDS: 0.47947466272848499,1050 nM
Cc1ccccc1Cn1ccn2c(=O)cc(N3CCOCC3)nc12 [GSK2269905A],potency estimated from few doses,TESK2; CATDS: 0.33988229357461403,1410 nM
COc1ncc(-c2cc(-c3ncc(CN4C[C@@H](C)O[C@@H](C)C4)o3)c3cn[nH]c3c2)cc1NS(C)(=O)=O [GSK2292767],potency estimated from few doses,PDXK; CATDS: 9.0064918958082996E-2,779 nM
same,potency estimated from few doses,PIK3CG; CATDS: 0.13255621983520199,142 nM
same,potency estimated from few doses,PRKDC; CATDS: 9.7121910991741403E-2,515 nM
CN(C)CCOc1ccc(-c2cc(-c3ccc(Cl)c(O)c3)c(-c3ccncc3)[nH]2)cc1.CN(C)CCOc1ccc(-c2cc(-c3ccc(Cl)c(O)c3)c(-c3ccncc3)[nH]2)cc1.Cl.Cl [SB-684387-B],potency estimated from few doses,PI4KA; CATDS: 0.33665131532266801,1060 nM
Cc1cccc(-c2nc(Nc3ccc4c(cnn4C)c3)c3ccccc3n2)n1 [GW876731X],potency estimated from few doses,PRKD2,26.7 nM
same,potency estimated from few doses,PRKD3,32.8 nM
COc1ccc(-c2coc3ncnc(N)c23)cc1 [GW642125X],potency estimated from few doses,PDGFRB; CATDS: 1,1540 nM
COC(=O)C(NC(=O)NC1CCN(c2ccnc(Nc3ccc(F)cc3)n2)C1)c1ccccc1 (stereo not shown) [GSK1379712_KCGS],potency estimated from few doses,PI4KB; CATDS: 0.55367516713285103,946 nM
CN(C)S(=O)(=O)c1cc(-c2ccc3nccc(-c4cccc(S(N)(=O)=O)c4)c3c2)cnc1N [GSK1669921A],potency estimated from few doses,PI4KA; CATDS: 0.112986099678868,1300 nM
same,potency estimated from few doses,PIK3CG; CATDS: 0.14675867951409499,466 nM
same,potency estimated from few doses,PRKDC; CATDS: 0.12241161716625901,920 nM
COc1cc(Nc2nccc(N3CCC(NC(=O)Nc4cc(C)ccc4C)C3)n2)cc(OC)c1OC (stereo not shown) [GSK1379762_KCGS],potency estimated from few doses,"PIM2; compound concentrations: 100 nM and 1000 nM (sheet 'Samples'), CATDS: 1",1940 nM
O=C1Nc2ccc(I)cc2C1=Cc1cc(Br)c(O)c(Br)c1 [GW305074X_KCGS],potency estimated from few doses,PIM2; compound concentrations:100 nM and 1000 nM (sheet 'Samples'),2090 nM
Cc1cc(-c2ccc3c(c2)CC[C@@H](N[C@@H](C)c2ccccc2)C3)cnc1N.Cc1cc(-c2ccc3c(c2)CC[C@@H](N[C@@H](C)c2ccccc2)C3)cnc1N.Cl.Cl [GW412617A],potency estimated from few doses,TESK2; CATDS: 0.45795860987145298,1470 nM
O=C(NCCNc1ccnc(Nc2ccc(F)cc2)n1)Nc1ccccc1F [GSK1379880A],potency estimated from few doses,PDGFRB; CATDS: 0.36710217729011002,1450 nM
CCn1c(-c2ccoc2)nc2cnccc21 [SB-733887],potency estimated from few doses,PDXK; CATDS: 1,1740 nM
CCn1c(-c2ccncc2)nc2cnccc21 [SB-735216],potency estimated from few doses,PKN2,2400 nM
Cn1ccc(-c2cccc(Nc3ccnc4cc(-c5nccs5)ccc34)c2)n1 [GW525701_KCGS],potency estimated from few doses,PDXK; CATDS: 0.47551644164597001,1690 nM
CC1=C(C(=O)Nc2cc3cn[nH]c3cc2F)C(c2ccc(C(F)(F)F)cc2)CC(=O)N1 (stereo not shown) [GSK429286A],potency estimated from few doses,PKN3; CATDS: 0.172679408369589,1700 nM
CCn1c(-c2nonc2N)nc2c(N3CCCC3)nccc21 [SB-744941],potency estimated from few doses,PKN3; CATDS: 1,2110 nM
CNC(=O)c1cncc(/C=C/c2ccccc2C)c1 [GW445015X],potency estimated from few doses,RIPK2,795 nM
Cc1cccc(-c2n[nH]cc2-c2ccc3ncccc3n2)n1 [GW786460X],potency estimated from few doses,PRKD2,465 nM
same,potency estimated from few doses,PRKD3,640 nM
